# From ChEMBL document CHEMBL3988442, “University of Dundee, Small-Polar-MMV Screening Library” (2021)
# Out of some 48,000 compounds screened, about 13,000 (27%) showed an effect of 50% or more. The list shows a part of the results.
# Test system: Wolbachia pipientis
# Assay: Anti-Wolbachia Cell-Based Screen
# Format: functional
# Parameters: scale not given: in the data most compounds retested in dose-response had high values
# Settings: 5 µM
row,Structure (SMILES),Percent Effect [%]
1,COCCO[C@H]1CCN(c2ccc(C)nn2)[C@H]1Cc1cnn(C)c1,102.2
2,CCN(CC(=O)NCc1nc(C2CC2)no1)Cc1ccc(Cl)cc1,3.966
3,CC(C)(C)c1n[nH]cc1CN1CCc2nc3ccsc3c(=O)n2CC1,-17.99
4,CN(C)c1ccc(-c2cc(C(=O)O)cc(S(=O)(=O)NC3CC3)c2)cc1,-6.079
5,CC(C)OCC(=O)Nc1ccc(Oc2ccc3c(c2)OCO3)nc1,77.43
6,CN(C)c1ccc(NC(=O)N2CCCCC2c2ncc[nH]2)cn1 (configuration not stated),3.844
7,COCCN(Cc1sccc1C)Cc1nccn1CCOC,4.16
8,Cc1cccc(CN2CC3(CCN(Cc4ccoc4)CC3)OCC2=O)n1.O=C(O)C(F)(F)F.O=C(O)C(F)(F)F,122.8
9,CCN(Cc1nccn1C)C(=O)c1ccc(NCc2ccccc2)nc1,-22.31
10,CNc1nc(C(=O)N2CCC3(CCCN(C)C3=O)C2)cs1 (configuration not stated),-18.85
11,CC(=O)NC[C@H]1COCc2nc3c(C)cccc3n21,4.229
12,Cn1cc(CN2CC[C@H]3O[C@@H](COCc4cccnc4)CC[C@H]32)cn1.O=C(O)C(F)(F)F.O=C(O)C(F)(F)F,-19.84
13,CCOCC1CN(S(=O)(=O)C2CC2)Cc2cnn(C)c21 (configuration not stated),-2.389
14,CC(C)Oc1cccc(CNC(=O)NC(C)(C(=O)O)c2ccco2)c1 (configuration not stated),1.863
15,N#Cc1cccc(CNCCNC(=O)Cc2cccc(F)c2)c1,98.51
16,O=C(NCCNS(=O)(=O)c1ccc(C(F)(F)F)cc1)c1ccoc1,7.368

row,Structure (SMILES),Percent Effect [%]
1,c1ccc(CN2CCN(Cc3cnc(C4CCCCO4)nc3)CC2)cc1 (configuration not stated),181.4
2,CCc1noc(CS(=O)(=O)CC=C(C)C)n1,-4.555
3,N#Cc1ccc(NC(=O)N2CCCCC2CN2CCCC2=O)cc1 (configuration not stated),-0.03317
4,CCc1nnc(CN2CCCCC2Cn2cncn2)o1 (configuration not stated),78.77
5,c1cnc(NCc2n[nH]c3c2CCN(Cc2cccnc2)C3)nc1,-6.284
6,NC(=O)c1nc(CN2CCOC(C(F)(F)F)C2)no1 (configuration not stated),-3.309
7,C[C@@H](NC(=O)c1cnccn1)c1c(-c2ccc(F)cc2)noc1C(=O)O,0.3029
8,CN(C(=O)OC(C)(C)C)C1CCN(C(=O)c2ccc(Cl)o2)C1 (configuration not stated),-6.554
9,CCN(c1ccccc1C(=O)O)S(=O)(=O)c1cccc2cccnc12,-1.145
10,COc1ccc2c(c1)OCC(CNC(=O)c1ccncc1)C2 (configuration not stated),2.151
11,COCCC(C)NCc1ccccc1-n1ccnc1 (configuration not stated),-12.2
12,CC(Cc1cn(CCc2nnn[nH]2)nn1)c1ccccc1 (configuration not stated),103.4
13,Cc1nc(C)n(CC2CCCN2CCc2cccs2)n1 (configuration not stated),-19.79
14,N#Cc1ccc(Nc2nc3c(s2)C(=O)CN(CC2CC2)C3)cc1,122.3
15,CN(C)CC1(O)CCCN(C(=O)Cc2ccc(Cl)c(Cl)c2)C1 (configuration not stated),6.381
16,c1cnnc(NCC2CN(CC3CCOCC3)CCO2)c1 (configuration not stated),103
